# Screens as filed in PubChem BioAssay.
# HCMV antiviral = blocks human cytomegalovirus replication. HFF cells, HCMV-luciferase reporter, 72 h; active compounds read low. 4.5% of 410,000 active. activity change, negative = inhibition, % at 57.5 µM; in the data active = activity change below about -60%; inconclusive = no clear call, values can overlap the other calls; inactive = above about -39%
#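 HFF cells seeded 16 h at 37C, treated with compounds, infected with luciferase-reporter HCMV at MOI 1 PFU/cell; luciferase read at 72 h post infection, normalized to buffer-only and Salinomycin controls.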
# Giardia FBPA inh = inhibitors of Giardia lamblia fructose-1,6-bisphosphate aldolase | 0.71% of 290,000 active | A8B2U2 | purified Giardia FBPA | Potency, µM (highest dose often 59.6 µM), most hits filed as inhibitors; note: nearly all actives have a fitted effect of over 55% in size
# Target sequence (A8B2U2 whole entry, looked up): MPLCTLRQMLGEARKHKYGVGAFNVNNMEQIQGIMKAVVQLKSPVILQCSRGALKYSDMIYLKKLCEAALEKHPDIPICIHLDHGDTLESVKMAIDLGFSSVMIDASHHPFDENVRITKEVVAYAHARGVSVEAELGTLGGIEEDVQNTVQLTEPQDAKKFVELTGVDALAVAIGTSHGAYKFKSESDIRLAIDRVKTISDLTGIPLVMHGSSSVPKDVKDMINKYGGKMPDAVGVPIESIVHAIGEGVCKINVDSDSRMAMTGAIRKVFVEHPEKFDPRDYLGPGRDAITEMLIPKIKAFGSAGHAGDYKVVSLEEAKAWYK
#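 40 nM FBPA preincubated 10 min at RT with compound (up to 57.5 uM final), then substrate plus GAPDH/TPI/NAD/arsenate coupling and diaphorase/resazurin added. Fluorescence read after 20 min at RT, 525/598 nm.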
# Pf growth 96h = inhibits malaria parasite growth, 96 h; P. falciparum luciferase reporter growth, 96 h; Potency, µM (top dose mostly 28.7 µM), most hits filed as inhibitors; 6.9% of 320,000 active
#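 Compounds incubated with erythrocytes infected by luciferase-expressing P. falciparum (2% hematocrit, 0.05% parasitemia final) for 96 hours, 37 C in 5% CO2. Growth inhibition scored as decreased luciferase luminescence.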
# Sm TGR inh = blocks Schistosoma mansoni thioredoxin glutathione reductase. Q962Y6. purified TGR, DTNB reduction, TNB absorbance 405 nm. Potency, µM (highest dose often 114 µM), actives largely listed as inhibitors. 3% of 360,000 active; note: nearly all actives have a fitted effect of over 60% in size
#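 First, TGR (20 nM dispensed) and NADPH were mixed with compound. Second, a 15 min room-temperature incubation followed. Third, further NADPH and then DTNB were added to start the reaction. Finally, TNB absorbance was monitored kinetically.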
# Pf growth 48h = P. falciparum growth inhibition at 48 hours (one generation); AID 504832; Potency, µM (doses to about 28.7 µM), actives largely listed as inhibitors; P. falciparum luciferase growth in erythrocytes, 48 h; 5.9% of 310,000 active
#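 Luciferase-expressing parasites in RBCs, 2% Hct / 0.1% parasitemia final; RPMI 1640 + 0.5% Albumax; 37 C, 5% CO2, one generation; luminescence read-out, lower signal = inhibition.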
# Hits are given with their value; - = inactive; ? = inconclusive; . = not tested or not shown; + = active, no number; ! = a repeat was not active. Compounds with a hit are over-represented: about 14% of the library has one in this group of screens. Unless noted, calls come from the whole dose curve; as a rule, active = well fitted curve in the direction sought with a large enough effect; inconclusive = small, poorly fitted or top-dose-only effect, or another doubt; inactive = no such curve, though single readings can be large; an effect the other way counts as inactive or inconclusive.
SMILES,HCMV antiviral,Giardia FBPA inh,Pf growth 96h,Sm TGR inh,Pf growth 48h
O=C(Nc1cccnc1)c1cn(-c2ccccc2)nc1-c1cccs1,-,-,-,-,0.586µM
CC1=CC(C)(C)N=C(Nc2nc(C)c3cc(C)cc(C)c3n2)N1,-96.6,-,?,-,?
Cc1cc(C)c2nc(Nc3nc(CSc4nc5ccccc5[nH]4)cc(=O)[nH]3)nc(C)c2c1,-65.0,.,.,.,.
CCCCCCn1cnc2c(c1=O)c1nc3ccccc3nc1n2/N=C/c1ccco1,-,-,?,14.1µM,?
COc1ccc(/C(=N/O)C(C)(C)NO)cc1,-,-,8.3µM,-,.
O=C(CCc1ccccc1)N1CCN(S(=O)(=O)c2cccs2)CC1,-,.,-,-,-
O=C(O)CSc1c(-c2ccccc2)c2cc(Cl)ccc2[nH]c1=O,-,-,-,-,-
CN(CC(=O)NCc1ccco1)S(=O)(=O)c1ccc2c(c1)n(C)c(=O)c(=O)n2C,-,-,-,40µM,-
O=C(Nc1cccc(S(=O)(=O)N2CCOCC2)c1)c1ccc(Cl)nc1,-,.,.,.,.
O=C1NN(C(=O)Nc2ccc(Br)cc2)C(c2ccccc2)C1c1ccccc1 (stereo not drawn),.,-,.,.,.
O=C(NCCc1ccccc1)c1ccc(CS(=O)(=O)c2ccc(Br)cc2)o1,?,.,4.1µM,?,-
COc1ccc(C=NNc2nc3ccccc3s2)cc1,-,.,.,.,.
CC(=O)Nc1c([N+](=O)[O-])cc(C)c(Cl)c1[N+](=O)[O-],-77,-,-,-,?
O=c1c(C(c2ccc(Br)cc2)c2c(O)nc3n(c2=O)CCCS3)c(O)nc2n1CCCS2,-,-,-,2µM,-
COc1ccc(N(CC(=O)Nc2ccc(Cc3ccncc3)cc2)S(=O)(=O)c2ccccc2)cc1,-,-,-,-,13.1µM
O=C(CO)N/N=C/c1ccccc1F,-,-,-,-,-
COc1ccc(NC(=O)CN2C(=O)NC3(CC(C)CC(C)(C)C3)C2=O)cc1S(=O)(=O)N1CCCCC1 (stereo not drawn),-,.,?,-,13µM
Cc1cccc(C)c1NC(=O)c1nc2ccc([N+](=O)[O-])cc2nc1-c1ccccc1,-,.,.,.,.
COc1ccc(CCn2c(C)cc3c(c2=O)C(c2ccc4c(c2)OCO4)C(C#N)=C(N)O3)cc1OC (stereo not drawn),-,-,.,-,8.3µM
Cc1ccc(NC(=O)c2cc(S(=O)(=O)N3CCC4(CC3)OCCO4)ccc2F)cc1Cl,-,.,.,-,.
COc1cc(OC)c2c(-c3cccc(-c4ccc(OC)c(F)c4)c3)cc(=O)oc2c1,-68,-,.,.,.
Cc1ccc(Cn2cccc(NS(C)(=O)=O)c2=O)cc1,-,?,-,-,-
CCOC(=O)c1cc(-c2ccc(C#N)cc2)nc2c1c(C)nn2CCC#N,-,-,.,-,?
N/C(=N\OC(=O)c1ccccc1)c1ccccn1,-,-,?,-,-
CCOC(=O)c1cnc(-n2nc(C)cc2C)nc1Oc1ccccc1F,-,?,-,-,-
SMILES,HCMV antiviral,Giardia FBPA inh,Pf growth 96h,Sm TGR inh,Pf growth 48h
O=C(CSc1nc2scc(-c3ccco3)c2c(=O)n1-c1ccccc1)N1CCOCC1,-,-,?,44.7µM,-
CC(C)CCC[C@@H](C)[C@H]1CC[C@H]2[C@@H]3CC=C4C[C@@H](O)CC[C@]4(C)[C@H]3CC[C@]12C,.,-,-,.,-
Fc1ccc(N2N=C(c3cccs3)CC2c2ccccc2)cc1 (stereo not drawn),-,-,-,-,13µM
CCc1c(C)nc2ncnn2c1N1CCCC(C(=O)NCCc2ccc(OC)cc2)C1 (stereo not drawn),-68.1,-,-,-,?
CCCCOc1c(Cl)cc(CNC(C)(C)CO)cc1OCC,-,-,-,-,?
CCOc1ccc(-c2cccc(NC(=O)c3ccco3)c2)nn1,-,.,10µM,-,?
O=C(NNC(=O)C12CC3CC(CC(C3)C1)C2)c1cnccn1,?,-,?,-,?
Cc1cc(C)c2cc(CN(CCO)C(=O)Nc3ccc(Cl)cc3)c(=O)[nH]c2c1,-,-,?,-,9.28µM
Cc1ccc(N=C2C(=O)Nc3c(C)cccc32)cc1,-,-,10.4µM,-,-
CCCCNC(=O)C[C@@H]1C[C@@]2(C(=O)OCC)CCC=C2N(CCC2=CCCCC2)C1=O,-,.,.,.,.
O=C(c1ccc2c(c1)N(Cc1c(F)cccc1Cl)C(=O)c1ccccc1S2)N1CCOCC1,-,.,.,-,.
COc1ccc(NC(=O)CN2C(=O)NC3(CCCC3)C2=O)cc1S(=O)(=O)N1CCCCC1,-,.,?,-,-
CCOC(=O)Cn1c(=O)n(C2CCCCC2)c2nc(-c3c(F)cccc3Cl)nc(C(N)=O)c21,-82,.,.,-,.
CC(=O)NC(c1ccc2ccccc2c1)c1ccc2cccnc2c1O (stereo not drawn),-98.2,?,-,-,?
CCOc1ccc(-n2c(C)cc(/C=C3/C(=N)N4C(=NC3=O)SN=C4S(C)(=O)=O)c2C)cc1,-,-,8.3µM,-,?
COc1ccc(/C=C/C(=O)OCC(=O)N2CCCCCC2)c(OC)c1,-,.,-,-,-
CN(CCC#N)C(=O)COC(=O)c1ccccc1C(=O)c1ccc(Cl)c([N+](=O)[O-])c1,-97,-,-,13µM,-
COc1ccccc1C(=O)NCCC(=O)NCC1COc2ccccc2O1 (stereo not drawn),-,.,?,-,-
Cc1ccc(NS(=O)(=O)c2c(C(=O)N3CCCCCC3)c(C)n(C)c2C)c(C)c1,-,.,-,-,-
CC(C)Oc1ccc(C(=O)N(Cc2ccc(N(C)C)cc2)Cc2ccco2)cc1,-,.,.,-,.
O=C(O)c1ccc(N2C(=O)CC(N3CCN(c4cccc(Cl)c4)CC3)C2=O)cc1 (stereo not drawn),-,-,?,50.1µM,-
CCCCCc1c(C)nc(Nc2ccc(F)cc2)[nH]c1=O,-70.1,-,.,-,?
CC(C)(C)OC(=O)NC(CCNC=C1C(=O)OC(C)(C)OC1=O)C(=O)O (stereo not drawn),-,-,8.28µM,-,-
Clc1ccccc1/C=N/NC1=Nc2cccc3cccc1c23,-,-,-,-,-
C[C@@H]1CN([C@@H](C)CO)C(=O)CCCn2nncc2CO[C@H]1CN(C)Cc1cccc2c1OCCCO2,-,.,.,.,.
CCCCN(C(=O)c1cc(S(=O)(=O)N2CCOCC2)ccc1N1CCOCC1)c1ccccc1,-,.,.,.,.
Cc1cc(CCC(=O)O)c(C)cc1CCC(=O)O,-,-,?,-,5.9µM
Brc1ccc(Nc2c3c(nc4nncn24)CCC3)cc1,-,.,.,35µM,.
O=C(N/N=C/C(Cl)=C/c1ccc([N+](=O)[O-])cc1)C(=O)Nc1ccccc1C(=O)O,-,-,?,14µM,-
Cc1c(OCC(=O)NCCCN2CCCC2=O)ccc2c3c(c(=O)oc12)CCCC3,+,.,18.5µM,-,?
